The values that follow come from PubChem BioAssay (EPA / NIEHS).

Values joined by “and” are separate entries in the source; they are usually repeats but may differ in a detail not shown here. Identical values can stand only once. Active and inactive are the calls of the source. The calls were made as follows: active = hit-call score of the fitted dose curve at least 0.9, where 1 is the maximum; inactive = score below 0.9.

Read-out in the assay: Intercellular Adhesion Molecule 1 (ICAM1), ICAM1 (gene 3383)
Briefly: BSK_KF3CT_ICAM1: BioMAP Diversity Plus: KF3CT Assay for Intercellular Adhesion Molecule 1 (ICAM1) Biomarker Activity (AID 2283067). The following applies: primary human keratinocytes with fibroblasts; actives raise or lower the signal. As for the experimental part:
BSK_KF3CT is a cell-based, multiplexed-readout assay that uses keratinocytes and foreskin fibroblasts, a human skin primary cell co-culture, with measurements taken at 24 hours after chemical dosing in a 96-well plate.BSK_KF3CT_ICAM1 is an assay component measured in the BSK_KF3CT assay. It measures ICAM-1 antibody related to regulation of gene expression using ELISA technology.Data from the assay component BSK_KF3CT_ICAM1 was analyzed into 1 assay endpoint. This assay endpoint, BSK_KF3CT_ICAM1, was analyzed with bidirectional fitting relative to DMSO as the negative control and baseline of activity. Using a type of binding reporter, gain or loss-of-signal activity can be used to understand changes in the signaling as they relate to the gene ICAM1. Furthermore, this assay endpoint can be referred to as a primary readout, because this assay has produced multiple assay endpoints where this one serves a signaling function. To generalize the intended target to other relatable targets, this assay endpoint is annotated to the cell adhesion molecules intended target family, where the subfamily is Immunoglobulin CAM.
The levels of cell surface (or secreted, indicated by the prefix "s") biomarker endpoints were measured by ELISA. Overt cytotoxicity to cells in confluent adherent cultures (all systems other than the BT system) was assessed by measuring total protein levels using sulforhodamine B (SRB) staining in parallel cultures at the time of biomarker measurements, indicated as SRB endpoints. For proliferation assays for adherent cell types, individual cell types are cultured at sub-confluence and relative cell numbers quantified by SRB staining at time points optimized for each system (48 h: 3C and CASM3C systems; 72 h: BT and HDF3CGF systems; 96 h: SAg system). SRB was performed by staining cells with 0.1% SRB after fixation with 10% TCA and reading wells at 560 nm.Viability and proliferation of PBMC (T cells) was quantified by Alamar Blue reduction for the SAg and BT systems. For PBMC viability (referred to as PBMC Cytotoxicity within the assay endpoint names), cells were plated (75,000/well in a 96-well plate) and then chemical samples added for 1 h before addition of activators, SEB and TSST-1 (20 ng/mL final concentration each). Cells were incubated for 90 h. Then, Alamar Blue (20 uL/well) (Invitrogen, Cat DAL1100) was added for 6 h, and the plates were read with a fluorescence microplate reader at 546/580 nm (excitation/emission). For PBMC proliferation, cells were plated and activated as above but incubated for only 16 h prior to addition of Alamar Blue. Plates were read after 6 h.
Take `CC1=CC2C3C=CC(C3)C2C1C` (stereo not given): the result was inactive. What is called AC50 is the concentration giving half of the maximal activity seen. As to `O=C1c2c(O)ccc(Nc3ccc(CCO)cc3)c2C(=O)c2c([N+](=O)[O-])ccc(O)c21`, the AC50 was 15.2 µM (active). Turning to `CC(C)(C)c1cc(CCC(=O)NCCCCCCNC(=O)CCc2cc(C(C)(C)C)c(O)c(C(C)(C)C)c2)cc(C(C)(C)C)c1O`, the outcome was inactive.

As to `O=C(O)CCC(F)(F)C(F)(F)C(F)(F)F`, the result was inactive. For the compound `Cc1cc(C)c(O)c(C(C)(C)C)c1`, the AC50 is 35.1 µM (active).

As to `CCN(CCO)S(=O)(=O)C(F)(F)C(F)(F)C(F)(F)C(F)(F)C(F)(F)C(F)(F)C(F)(F)C(F)(F)F`, the outcome was inactive. Still for that read-out and setting: the same measure for `OCCCCC(F)(F)C(F)(F)C(F)(F)C(F)(F)F`: “inactive”. Regarding `O=C(O)C(F)(F)C(F)(F)C(F)(F)C(=O)O`, the result was inactive. Same read-out and setting: the same measure for `CCN(CC)c1ccc(N=Nc2ccccc2)cc1`: “inactive”; for `O=C(Cl)C(F)(F)C(F)(F)C(F)(F)C(F)(F)C(F)(F)C(F)(F)F`: “inactive”. The same measure, in the same setting: with `O=S(=O)(O)CCC(F)(F)C(F)(F)C(F)(F)C(F)(F)C(F)(F)C(F)(F)C(F)(F)C(F)(F)F` the entry was “inactive”; with `COC(F)(C(F)F)C(F)(F)F` (stereo not given), “inactive”; with `O=S(=O)(O)CCC(F)(F)C(F)(F)C(F)(F)C(F)(F)F`, “inactive”. Consider `FC(F)(F)C(F)(F)C(F)(F)C(F)(F)C(F)(F)C(F)(F)CC[Si](Cl)(Cl)Cl`, for which the result was inactive. `Cc1ccc(O)c(-n2nc3ccccc3n2)c1`: the outcome was inactive. Take `C=C(C)C(=O)OCC(F)(F)C(F)(F)C(F)(F)C(F)F`: the outcome was inactive.

Take `C=CC(=O)OCC(F)(F)C(F)(F)C(F)(F)COC(=O)C=C`: the AC50 is 21.8 µM (active) and 21.3 µM (active). Take `Cc1ccc(S(=O)(=O)C(I)I)cc1`: the AC50 is 3.07 µM (active). As for `OCC(O)CC(F)(F)C(F)(F)C(F)(F)C(F)(F)F` (stereo not given), the result was inactive.

For `C[C@]12CC[C@H]3C(=CCc4cc(O)ccc43)[C@@H]1CCC2=O`, the outcome was inactive. Turning to `O=S(=O)(Cl)C(F)(F)C(F)(F)C(F)(F)C(F)(F)C(F)(F)C(F)(F)C(F)(F)C(F)(F)F`, the result was inactive. On the same count and under the same terms, with `O=C=NCc1cccc(CN=C=O)c1` the entry was “inactive”.

Regarding `C=CC(=O)OCC(F)(F)C(F)(F)C(F)(F)C(F)(F)C(F)(F)C(F)(F)C(F)(F)C(F)F`, the outcome was inactive.

For the compound `CCN=C1C=CC(=C(c2ccc(N(CC)CC)cc2)c2ccc(N(CC)CC)cc2)c2ccccc21`, the concentration at half-maximal activity (AC50) was 3.19 µM (active) and 3.16 µM (active). On to `FC(F)(F)C(F)(F)C(F)(F)C(F)(F)C(F)(F)C(F)(F)C(F)(F)CCI`, for which the result was inactive. Regarding `O=C(O)C(F)(F)OC(F)(F)C(F)(F)OC(F)(F)C(F)(F)OC(F)(F)F`, the outcome was inactive.

Regarding `O=C(O)C(F)(F)C(F)(F)C(F)(F)OC(F)(F)F`, the result was inactive. Same read-out and setting: the same measure for `Nc1cc([N+](=O)[O-])cc(Cl)c1O`: “inactive”; for `CCOC(=O)CC(=O)C(F)(F)C(F)(F)F`: “inactive”. As for `CC(C)CCCC(C)CCO` (stereo not given), the AC50 was 36.5 µM (active). Turning to `NCC(F)(F)C(F)(F)C(F)(F)C(F)(F)C(F)(F)C(F)(F)F`, the outcome was inactive. On the same count and under the same terms, the same measure for `NC(O)(C(F)(F)F)C(F)(F)F`: “inactive”; for `C=CC(=O)OCCC(F)(F)C(F)(F)C(F)(F)C(F)(F)F`: “inactive”.

As for `OCC(F)(F)C(F)(F)C(F)(F)C(F)(F)C(F)(F)C(F)(F)CO`, the result was inactive. On the same count and under the same terms, the same measure for `O=C=Nc1cccc2c(N=C=O)cccc12`: “inactive”. The same measure, in the same setting: the same measure for `CCN(CC)c1ccc(C=O)cc1`: “inactive”. For `O=S(=O)(OCC(F)(F)F)C(F)(F)C(F)(F)C(F)(F)C(F)(F)F`, the outcome was inactive. With `Cc1cc(O)c(C(C)(C)C)cc1C(C)(C)C`, the AC50 was 2.89 µM (active). As for `CN(C(=O)C(F)(F)C(F)(F)C(F)(F)F)[Si](C)(C)C`, the outcome was inactive. Same read-out and setting: with `CCN(CC)c1ccc2c(c1)Oc1cc(N(CC)CC)ccc1C21OC(=O)c2ccccc21` the entry was “inactive”.
